“And” between values parts separate entries of the source, which are not always exact repeats. Equal values may be shown once. Inconclusive results are not listed. A structure can be active in one record and inactive in another. A number with no mark means an inactive call. The source made the active and inactive calls. The call rests on the fitted dose curve; in most records, active means well fitted inhibition curve with a large enough effect; inconclusive means small, poorly fitted or top-dose-only effect; inactive means flat fitted curve, though single readings scatter.
system: HEK293; test: Cytotoxic Profiling of Annotated Libraries Using Quantitative High-Throughput Screening (AID 1296008); conditions: Five cell lines viability, CellTiter-Glo ATP luminescence, 48-72 h; max response: active compounds read low; further: nearly all actives have a fitted effect of over 60% in size
Text: Cell-based phenotypic screening is a commonly used approach to discover biological pathways, novel drug targets, chemical probes and high-quality hit-to-lead molecules. Many hits identified from high-throughput screening campaign are ruled out through a series of follow-up potency, selectivity/specificity, and cytotoxicity assays. Prioritization of molecules with little or no cytotoxicity for a more in-depth downstream evaluation influence the future direction of projects, so cytotoxicity profiling of the screening libraries at early stage is essential for increasing the likelihood of candidate success. […] For the annotated library, we also examined the primary targets and mechanistic pathways regularly associated with cell death. To our knowledge, this is the first study to use high-throughput screening to profile large libraries for cytotoxicity assessment in both normal and cancer cell lines. In summary, the results generated here constitutes a valuable resource for the scientific community and provides insight on identifying cytotoxic compounds with particular mechanisms of action, and prioritizing compounds with suitable cytotoxicity profile for further evaluation.
A pintool (Kalypsys) was used to transfer 23 nL of compound solution to the 1536-well assay plates. After 48 or 72 hr incubation at 37 degree Celsius, 5% CO2 and 95% humidity, 2.5 uL of CellTiter-Glo (Promega) was dispensed into each well using a dispenser (Aspect Automation, St. Paul, MN) with solenoid valves (Lee Valves, Westbrook CT). Plates were left at room temperature for 10 min before imaging the ATP-coupled luminescence using a ViewLux microplate imager (PerkinElmer, Waltham, MA).
On the % scale 0 is the no-effect control and ±100 the full control effect; potency means the concentration at half of the fitted maximal effect.

Structure (SMILES)	max response	outcome	Potency
Nc1c(Cl)c(Cl)c(Cl)c(Cl)c1Cl	-6.61%		
CC[N+]1(CCOC(=O)C(O)(c2ccccc2)c2ccccc2)CCCCC1		inactive	
CC(O)CN1CCN(CC(=O)[O-])CCN(CC(=O)[O-])CCN(CC(=O)[O-])CC1.[Gd+3] (stereo unspecified)	-21.1%		
Nc1ccc(Sc2ccc(N)cc2)cc1	-4.95%		
CC1(N2CCC(n3c([C@@H]4CCCNC4)nc4ccccc43)CC2)CCCCCCC1			4.69 µM (active) and 7.31 µM (active)
C[N+](C)(C)CC(=O)O	-2.82%		
Cc1ccccc1-n1c(Cn2cnc3c(N)ncnc32)nc2cccc(C)c2c1=O		inactive	1.48 µM (active)
OCCCBr		inactive	
O=[N+]([O-])c1c(Cl)c(Cl)cc(Cl)c1Cl	4.07%		
COC(C)(C)CCCC(C)C/C=C/C(C)=C/C(=O)OC(C)C (stereo unspecified)	3.25%		
COC1=C[C@@H]2[C@@H]3Cc4ccc(OC)c(O)c4[C@]2(CCN3C)CC1=O	1.05% and -3.7%		
CC(=O)[O][Hg][c]1ccccc1			0.376 µM (active)
CN[C@@H](C)[C@H](O)c1ccccc1		inactive	
O=[N+]([O-])c1ncc[nH]1	-7.79%		
C=CCC1=C(C)C(OC(=O)C2C(C=C(C)C)C2(C)C)CC1=O (stereo unspecified)			19.3 µM (active)
CC(Cc1ccc(O)cc1)NCC(O)c1cc(O)cc(O)c1 (stereo unspecified)	-1.83%		
CC[C@@]1(O)C(=O)OCc2c1cc1n(c2=O)Cc2cc3ccccc3nc2-1			0.0418 µM (active)
CO/C=C(/C(=O)OC)c1ccccc1Oc1cc(Oc2ccccc2C#N)ncn1			8.63 µM (active)
CC[C@H]1C=CC=CC[C@@H](C)[C@H](O)[C@@](C)(O)C(=O)[C@@H](C)[C@H](O)[C@@H](C)C(=O)[C@@H](C)[C@H](O)[C@@H](C)C=CC(=O)O[C@@H]2[C@@H](C)[C@H](CC1)O[C@]1(CC[C@H](C)[C@H](C[C@@H](C)O)O1)[C@H]2C			0.332 µM (active)

Structure (SMILES)	max response	outcome	Potency
Fc1cc(Br)ccc1CBr	-1.72%		
C[C@]12CC[C@@H]3[C@@H](CCC4=CC(=O)CC[C@@H]43)[C@@H]1CC[C@@H]2OC(=O)CCc1ccccc1		inactive	
Cc1cc(O)ccc1Cl	0.405%		
CC(C)(O)C(=O)Nc1ccc([N+](=O)[O-])c(C(F)(F)F)c1	-21.8%		
C1=C2CCCN[C@H]2[C@@H]2C[C@H]1[C@@H]1CCCCN1C2	0.094%		
O=C(NCC1CCOCC1)c1cnc(Nc2ccc(Cl)cc2Cl)nc1C(F)(F)F	-4.23%		8.2 µM (active)
CC(=Cc1csc(C)n1)[C@@H]1C[C@H]2O[C@]2(C)CCC[C@H](C)[C@@H](O)[C@@H](C)C(=O)C(C)(C)[C@@H](O)CC(=O)O1	-85.5%		
O=C(N[C@H]1CN2CCC1CC2)c1ccc(Cl)cc1	-12.5%	inactive	
CCO/N=C(\CC)C1=C(O)CC(c2c(C)cc(C)cc2C)CC1=O (stereo unspecified)			24.3 µM (active)
CCCCCCCCCCCCCCCC[N+](C)(C)C			5.96 µM (active)
Cc1[nH]nc2ccc(-c3cncc(OC[C@@H](N)Cc4c[nH]c5ccccc45)c3)cc12			132 nM (active) and 103 nM (active)
CCCCC(CC)COC(=O)c1ccccc1C(=O)OCC(CC)CCCC (stereo unspecified)		inactive	
CC1=C(C(=O)O)N2C(=O)[C@@H](N)[C@H]2SC1		inactive	
O=c1cccc2n1CC1CNC[C@H]2C1	-2.71%		
CCN1C[C@]2(OC(=O)c3ccccc3NC(C)=O)CC[C@H](OC)[C@@]34[C@H]5CC6[C@@H](OC)C[C@](O)(C(C[C@@H]23)[C@@H]14)[C@@]5(O)[C@@H]6OC	-8.41%		
S=C(SSC(=S)N1CCCCC1)N1CCCCC1			0.944 µM (active)
Cc1c(C(=O)Nc2cccc(C(F)(F)F)c2)cc(-c2ccccc2)n1CCCN1CCOCC1			14.8 µM (active) and 14.6 µM (active)
O=c1[nH]c2ccc(Cl)cc2c(N[C@@H]2CN3CCC2CC3)c1-c1nc2ccccc2[nH]1	-122%		0.059 µM (active)
